Only some compounds are listed: those with a hit (about 12% of all), similar ones and a draw of the others.
Sfp inh: inhibitors of Bacillus subtilis Sfp phosphopantetheinyl transferase. Q9F4F7. Biochemical Sfp PPTase activity, qHTS. Potency, µM, inactives show largest response in the series, negative = inhibition, hits mostly inhibitors. AID 1490. 310,000 tested, 3.5% active;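 further: the enzyme is Sfp with the accession as filed and its product quenches rhodamine fluorescence; 0% = enzyme reaction without inhibitor and -100% = no enzyme wells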
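Reaction rates are the 30-min fluorescence difference (ex 525, em 598 nm) in wells containing 15 nM Sfp, 5 uM rhodamine-CoA and 12.5 uM BHQ-2-YbbR at pH 7.6 with 10 mM MgCl2.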
L3MBTL1 inh: inhibitors of human L3MBTL1; AlphaScreen L3MBTL1–H3K9me1 peptide binding; Potency, µM (series often up to 57.1 µM), for the others: at the top dose activity, negative = inhibition, hits mostly inhibitors; 230,000 tested, 0.66% active; AID 485360; further: on the % scale 0 is the no-effect control and ±100 the full control effect; nearly all actives have a fitted effect of over 60% in size
Target sequence (Q9Y468 whole entry, looked up): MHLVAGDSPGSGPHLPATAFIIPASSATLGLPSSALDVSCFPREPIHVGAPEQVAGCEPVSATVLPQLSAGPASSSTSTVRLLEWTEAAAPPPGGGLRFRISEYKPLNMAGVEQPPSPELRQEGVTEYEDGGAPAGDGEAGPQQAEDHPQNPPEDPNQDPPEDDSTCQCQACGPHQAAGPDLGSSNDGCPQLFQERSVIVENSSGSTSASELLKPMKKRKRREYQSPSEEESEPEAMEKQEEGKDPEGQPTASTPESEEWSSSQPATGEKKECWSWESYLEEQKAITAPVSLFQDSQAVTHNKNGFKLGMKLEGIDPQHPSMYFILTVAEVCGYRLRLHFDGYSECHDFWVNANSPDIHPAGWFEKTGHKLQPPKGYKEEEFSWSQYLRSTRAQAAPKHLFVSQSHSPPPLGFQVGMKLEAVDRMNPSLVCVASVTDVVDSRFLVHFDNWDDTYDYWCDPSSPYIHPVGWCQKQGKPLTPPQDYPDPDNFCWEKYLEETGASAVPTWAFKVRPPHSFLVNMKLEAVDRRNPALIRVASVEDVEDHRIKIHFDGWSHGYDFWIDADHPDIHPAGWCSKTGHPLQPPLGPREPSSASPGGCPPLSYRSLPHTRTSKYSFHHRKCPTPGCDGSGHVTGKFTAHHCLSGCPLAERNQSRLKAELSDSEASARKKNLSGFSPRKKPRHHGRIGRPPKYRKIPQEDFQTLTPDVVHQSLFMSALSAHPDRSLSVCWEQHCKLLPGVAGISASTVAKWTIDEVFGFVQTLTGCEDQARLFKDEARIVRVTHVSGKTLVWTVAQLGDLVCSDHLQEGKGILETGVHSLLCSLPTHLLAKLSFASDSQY
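Read-out is AlphaScreen signal from streptavidin donor and nickel chelate acceptor beads (10 ug/mL final each) bridging L3MBTL1 (50 nM) and biotinylated K9-monomethylated H3(1-15) peptide (75 nM), after 30 min compound exposure at room temperature.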
G9a block: blocks human histone lysine methyltransferase G9a; Potency, µM (highest dose often 102 µM), inactives show at the top dose activity, negative = inhibition, actives largely listed as inhibitors; Q96KQ7; 350,000 tested, 8.8% active; AID 504332; G9a H3K9 monomethylation, AlphaScreen, 2 h; further: on the % scale 0 is the no-effect control and ±100 the full control effect; nearly all actives have a fitted effect of over 75% in size
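AlphaScreen read-out: biotin-H3K9 peptide (500 nM) methylation by 20 nM enzyme with 20 uM SAM, 2 h at room temperature after 15 min compound preincubation; anti-monomethyl H3K9 antibody plus donor/acceptor beads, 10 min dark.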
JMJD2A Tudor: blocks the human JMJD2A Tudor domain; 390,000 tested, 4.4% active; Potency, µM (doses to about 114 µM), inactives show at the highest dose activity change, negative = inhibition, actives largely listed as inhibitors; AlphaScreen JMJD2A-Tudor / H3K4me3 peptide binding; further: on the % scale 0 is the no-effect control and ±100 the full control effect; nearly all actives have a fitted effect of over 50% in size
HP1b binding inh: HP1-beta chromodomain-methylated histone interaction inhibition | P83916 | Potency, µM (doses to about 114 µM), inactives show at the highest dose activity change, negative = inhibition, hits mostly inhibitors | AlphaScreen HP1-beta / biotin-H3K9me3 peptide binding | 390,000 tested, 0.56% active; further: nearly all actives have a fitted effect of over 70% in size
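AlphaScreen: HP1-beta (50 nM) preformed 30 min with biotin-H3(1-18)K9me3 peptide (50 nM) in PBS pH 7.4, 0.01% Tween-20. Compound added for 30 min at RT, then streptavidin donor/nickel chelate acceptor beads (10 ug/mL) for 30 min.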
BAZ2B inh: blocks human BAZ2B; Q9UIF8; AlphaScreen BAZ2B-H3K14Ac peptide displacement; Potency, µM (top dose mostly 114 µM), inactives show at the highest dose activity change, negative = inhibition, actives largely listed as inhibitors; 360,000 tested, 4.4% active; AID 504333; further: on the % scale 0 is the no-effect control and ±100 the full control effect; nearly all actives have a fitted effect of over 60% in size
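Multi-concentration screen (max 110 uM) measuring displacement of acetylated histone H3 peptide from BAZ2B by AlphaScreen, using 50 nM protein, 50 nM peptide and 10 ug/mL streptavidin donor plus Ni-chelate acceptor beads.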
Starred values were filed as active, the others as inactive; u = inconclusive; x = no result given; [ ] = remark or other dose. The call rests on the fitted dose curve; in most records, active means well fitted curve in the direction sought with a large enough effect; inconclusive means small, poorly fitted or top-dose-only effect, or another doubt; inactive means no such curve, though single readings can be large; an effect the other way counts as inactive or inconclusive. Potency means the concentration at half of the fitted maximal effect.

SMILES	Sfp inh	L3MBTL1 inh	G9a block	JMJD2A Tudor	HP1b binding inh	BAZ2B inh
COc1cc(OC)c(NC(=O)COCc2cc(-c3cccs3)on2)cc1Cl	x	x	-8%[59 µM]	-14%	10%	4%
O=C(O)c1ccccc1C(=O)Nc1n[nH]c(=S)s1	10µM*	u	1.4µM*	13µM*	28µM*	32µM*
CC1CCCN(CCCNC(=O)c2ccc3c(c2)N(Cc2cccc(Cl)c2)C(=O)c2ccccc2S3(=O)=O)C1 (centres undefined)	x	x	-40%[59 µM]	u	-4%	u
COc1cc(OC)cc(C(=O)N2CCN(Cc3ccccc3C(F)(F)F)CC2)c1	u	1%	7.9µM*	1.6µM*	u	35µM*
CCC(=O)Nc1ccc(C)cc1-c1nc2ccccc2n(CC(=O)c2ccc(C)cc2)c1=O	x	x	u	-3%	42%	-13%
O=C(O)/C=C/C(=O)Nc1ccc(Cl)cc1C(=O)c1ccccc1	79µM*	-1%	32µM*	1%	49%	-9%
Cc1cc(Cl)ccc1NC(=O)CN1C(=O)CSc2ccc(S(=O)(=O)N(C)C)cc21	x	x	-1%[59 µM]	-9%	18%	-3%
S=C(NNc1ccc2ccccc2c1)NC1CCCCC1	7%	u	11µM*	4µM*	28µM*	8.9µM*
COc1ccc(C(CC(=O)N2CCN(c3ccccc3)CC2)c2c(OC)cc(OC)c3c(-c4ccccc4)cc(=O)oc23)cc1 (centres undefined)	7%	x	u	x	x	40µM*
CCCC(=O)NCCc1c2n(c3ccc(OC)cc13)Cc1ccccc1-2	x	x	33%[12.7 µM]	x	x	x
COC(=O)C1=C(C)NC(=O)/C1=C\N(C)C	-4%	x	40µM*	-8%	36%	-11%
O=C(Nc1cccc(Cl)c1)c1cnc2sc(N3CCCC3)nn2c1=O	x	x	0%[59 µM]	-18%	-15%	0%
O=[N+]([O-])c1ccc(-c2nnc3cccc(Cl)n23)cc1	10%	x	35µM*	56µM*	22%	u
Cc1cccc(C(=O)NCc2nnc(SCC(=O)NC3=NCCS3)n2C)c1	3%	x	-45%	40µM*	16%	5%
CCOC(=O)CSC1=C(C#N)C(c2ccccc2OC)CC(=O)N1 (centres undefined)	16%	x	u	1%	20%	-16%
Cc1cc2cc(CNC(=S)NCc3ccccc3)ccc2n1C	11%	-9%	u	50µM*	u	25µM*
Oc1ccc(NC(=S)N=Nc2c(O)[nH]c3ccccc23)cc1	-8%	u	50µM*	u	u	-15%
Cn1c(=O)c(=O)n(C)c2cc(N3CCOCC3)c(NS(=O)(=O)c3ccc([N+](=O)[O-])cc3)cc21	50µM*	x	u	u	13%	79µM*
O=C(C1CCN(S(=O)(=O)c2ccc(F)cc2)CC1)N1CC=C(c2ccccc2)CC1	9%	-6%	14µM*	-6%	20%	-3%
CCOc1ccc(/C=N/Nc2ccccc2)cc1	-5%	x	25µM*	-30%	28%	-27%
CCOC(=O)N1CCN(S(=O)(=O)c2ccc(C(=O)N(CCCN(C)C)c3nc4ccc(CC)cc4s3)cc2)CC1	-23%	x	u	u	8%	-36%
CCN1CCN(c2ccc(NC(=O)c3ccc4c(c3)[nH]c(=O)n4Cc3ccc(F)cc3)cc2)CC1	16%	u	50µM*	u	-6%	u
COc1ccc(-c2nn(-c3ccccc3)cc2/C=N/N=C(N)N)cc1OC	50µM*	1%	u	u	-12%	u
Cc1ccc(-c2nc(CS(=O)CC(=O)N3CCN(c4ccc(Cl)cc4)CC3)c(C)o2)cc1 (centres undefined)	x	x	u	-19%	34%	-17%
Cc1ncc(CO)c(/C=N/NC(=S)Nc2ccc(F)cc2)c1O	-17%	14µM*	-152%[59 µM]	40µM*	u	3.2µM*
SMILES	Sfp inh	L3MBTL1 inh	G9a block	JMJD2A Tudor	HP1b binding inh	BAZ2B inh
CCOc1ccccc1C=NN1CCCCCC1	x	x	x	45µM*	u	x
Cc1cc(NC(=O)CSc2ncc(C(=O)Nc3ccc(F)cc3)c(=O)n2C)no1	x	x	4%[59 µM]	6%	27%	-1%
COc1ccc(CCNC(=O)CCc2c(C)nc3c(c(C)nn3-c3ccccc3)c2C)c(OC)c1	x	x	2%[59 µM]	-19%	27%	-1%
Cc1ccc(-c2csc(N)n2)cc1	x	x	x	-34%	-17%	x
Cc1cc(=O)[nH]c2nnc(SCC(=O)Nc3ccc(F)cc3F)n12	x	x	-1%[59 µM]	0%	46%	4%
CCn1c(C)[n+](CCCS(=O)(=O)[O-])c2cc(Cl)c(Cl)cc21	-5%	0%	u	u	13%	-12%
CC(C)c1ccc(S(=O)(=O)N2CCC(N3CCN(Cc4ccccc4)C(=O)C3=O)CC2)cc1	x	x	2%[59 µM]	-26%	-7%	4%
CN1CCN(S(=O)(=O)c2cccc([N+](=O)[O-])c2)CC1	x	x	x	-10%	16%	x
C#CCOCCOCCOCCNc1nc(N2CCN(C(=O)CCCCCCCCCCNC(=O)[C@H](CCCCN)n3cc(C[C@@H](C)CC)nn3)CC2)nc(N2CCN(C(=O)CCCCCCCCCCNC(=O)[C@@H]([C@H](C)O)n3cc(C)nn3)CC2)n1	x	-9%	-4%[2.33 µM]	56µM*	u	50µM*
Cc1ccc(NC(=O)CC(N)=S)cc1	u	x	x	8.9µM*	14%	-1%
O=C(Cc1ccccc1[N+](=O)[O-])NCc1ccc(Cl)cc1Cl	11%	-7%	u	-21%	10%	10%
Cc1c(Cl)cccc1N1CCn2c1nc1c2c(=O)n(CC(=O)O)c(=O)n1C	x	x	9%[59 µM]	-9%	25%	-17%
Cc1c(Cl)cccc1NC(=S)/C(=C(\[O-])c1ccc(Cl)s1)[n+]1ccccc1	-11%	-17%	u	45µM*	u	u
COc1cccc(N2CC(C(=O)Nc3nnc(SCC(=O)Nc4ccc(NC(C)=O)cc4)s3)CC2=O)c1 (centres undefined)	-14%	x	18%	-9%	28%	-14%
COc1ccc(NC(=O)C(NC(=O)/C=C\c2ccc3c(c2)OCO3)c2ccc(C)cc2)cc1 (centres undefined)	x	x	-26%[59 µM]	-17%	-2%	-2%
O=C(O)C1Nc2ccc(Br)cc2C2C=CCC12 (centres undefined)	u	x	1.8µM*	20µM*	18µM*	3.2µM*
CCOC(=O)C1=C(C)NC(SCC(=O)O)=C(C#N)C1c1ccco1 (centres undefined)	4%	2%	u	u	35%	-31%
O=[N+]([O-])c1c(NCCCO)cc(SCc2ccco2)c2nonc12	22µM*	-3%	8.9µM*	-28%	5%	u
CCc1cc(-c2[nH]ncc2-c2ccc3c(c2)OCO3)c(O)cc1O	13%	x	u	32µM*	u	32µM*
COc1ccc(S(=O)(=O)NNC(=O)c2csc(-n3nc(C)cc3C(F)(F)F)n2)cc1OC	14%	x	35µM*	-8%	12%	u
